Test results from the OligoGym collection.

Biological target: CTSH
Assay: pooled miR-30 sensor sort-seq; sequence = guide strand
Settings: shRNA
Also: reference of the scale not given here.

Row | Sequence | sensor-assay potency score (higher = more potent)
1 | TTGTTGTACAGGATATACTCGA | 0.136
2 | TACATCCTTGACAAAGCCGATG | -1.28
3 | TTTGGTGGCTGAGCAATTCTGA | -0.218
4 | TACTGTAGGTCTTACGGTGCTT | -0.0767
5 | TTCAGTGCCATTTTAAATGTGT | 0.219
6 | TTTATCTGGAGTTTTATGGCAG | -0.245
7 | TGCTTAGACATCCATGACTTGA | -1.27
8 | TTTTATGGCAGGAAGTACTGGA | 0.401
9 | TTACGGTGCTTAGACATCCATG | -1.04
10 | TCTATACATCATGAAGTCCTGA | 0.44
11 | TTAGACATCCATGACTTGAAGT | -0.899

Biological target: CUZD1
Assay: as above
Settings: shRNA

Row | Sequence | sensor-assay potency score (higher = more potent)
12 | AAATACAGGAACATAGTCGTTT | 0.0357
13 | TTTGCTTATAATAACTCTCATC | -0.82
14 | TTGTATTACATCATCTTCTGTT | 0.486
15 | TATATGAAGAAATGTCTCGTTT | -0.417
16 | TTTGTATTACATCATCTTCTGT | -0.716
17 | TTACACTGCAGATACACAGAGC | -0.444
18 | TATCTTGTAATCTTTCTCCACT | -0.514
19 | TTTAGTTGCAAGTTATTCCCAT | 0.389
20 | TTGATTAGGTCGTAGGTTGGAG | 0.0207
21 | TTTGACTTTGTATTACATCATC | -1.5
22 | TTCTGATTGTACCACATCCATT | -1.82
23 | TTGAAGTTTAGTTTTATCTTGT | 0.539

Biological target: CWF19L2
Assay: as above
Settings: shRNA

Row | Sequence | sensor-assay potency score (higher = more potent)
24 | TTAGCCAGCTTAATCCACCATC | 0.0576
25 | TTTCTTGACAATTTTGTGCTTT | 0.803
26 | TTCTACTTTGTTTCTCAGCTTG | 0.279
27 | TTGCAGTATCTGTTGTAGCATA | -0.923
28 | TTAGTAATCGATGACACACTAC | -0.494
29 | TTAGATTCTCTTCTACACGTTT | -0.587
30 | TAAATTAACTGAACAATTCGGA | 0.661
31 | TTGTTTCTCAGCTTGTTCCTTC | 0.329
32 | TTTACTAAGTCTGATTCTCTAC | -0.315
33 | TAATCCACCATCTTCTACCACT | -1.06
34 | TAATCTTTCTTCACTGTTCTTG | 0.0595
35 | TGTTGTAGCATATCTATCCCTT | -0.316

Biological target: CXCL1
Assay: as above
Settings: shRNA

Row | Sequence | sensor-assay potency score (higher = more potent)
36 | ATGATTTTCTTAACTATGGGGG | -0.365
37 | TCGATGATTTTCTTAACTATGG | -1.57
38 | TTAACTATGGGGGATGCAGGAT | -1.04
39 | TTCCGCCCATTCTTGAGTGTGG | -0.98
40 | TTCACGTTCACACTTTGGATGT | -1.04
